Most compounds without a hit are left out; they make up all but 12% or so of the library.
Arbovirus inh – blocks arbovirus infection; arbovirus infection cell-based antiviral screen; inhibition, % at 10 µM; actives 0.37% (n = 200,000); in the data active = inhibition above about 30%
L major viab – inhibitors of Leishmania major promastigote growth; inhibition, % at 10 µM; Leishmania major promastigotes, resazurin fluorescence viability; AID 1063; actives 9% (n = 200,000); in the data active = inhibition above about 50%;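 note: promastigotes grown with compound for 44 hours at 28 °C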
CHOP inh – inhibitors of CHOP induction in ER stress response; AID 2732; CHO-K1 CHOP-promoter luciferase, tunicamycin-induced, 15-18 h; actives 3.8% (n = 220,000); inhibition, % at 10 µM;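 active = compounds that reduced the stress-induced luciferase reporter signal by more than about 70% of percent inhibition, limit read from the data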
WT yeast gro inh – growth inhibition of WT yeast, mitochondrial fusion screen; mitochondrial fusion phenotypic screen, WT strain; inhibition, % at 10 µM; actives 2.1% (n = 190,000); AID 1362; in the data active = inhibition above about 58%; tested in S. cerevisiae
Large screens that a line does not name were inactive.

COc1cccc(C(C)NC(=S)NCc2ccc(Cl)cc2)c1 (centres undefined)	WT yeast gro inh 66
Cc1ccc(Cl)cc1N1CCN(C(=O)c2ccc(NS(=O)(=O)c3c(C)noc3C)cc2)CC1	L major viab 96.4
CC(=O)Nc1ccc(S(=O)(=O)N2CCC(c3nc4ccc(C)cc4[nH]3)CC2)cc1	none
CCc1nnc(NC(=O)CSc2nc3c(c(=O)n2C)SC(C)C3)s1 (centres undefined)	none
COC(=O)Cc1ccc(N(Cc2ccccc2F)S(=O)(=O)c2ccc(Cl)cc2)cc1	WT yeast gro inh 68.8
Cc1cccc(NC(=S)N/N=C/c2ccc3c(c2)OCO3)c1	WT yeast gro inh 60
O=C(CCNc1ccccc1)c1cccc([N+](=O)[O-])c1	L major viab 95.7
Nc1nc(-c2ccc(Br)cc2)cs1	none
CCNC(=O)N1CCNC(=O)C1CC(=O)OC (centres undefined)	none
COc1cc(C(=O)Oc2ccccc2/C=N/NC(=O)c2ccc(Cl)cc2)cc(OC)c1OC	L major viab 93
O=C(Nc1ccc2c(c1)nc1n2CCN(Cc2ccccc2)C1)NC1CCCCC1	none
Cc1cc(C(=O)CSc2nnnn2C)c(C)n1-c1ccc2c(c1)OCCO2	none
CCCN(CCC)CCNC(=O)C1c2ccccc2C(=O)N2CCc3ccccc3C12 (centres undefined)	none
Cc1nc2cc(-c3cccc(F)c3)nn2c(C)c1CCC(=O)NC(C)c1ccc2c(c1)OCCO2 (centres undefined)	L major viab 97
CCCn1c(=O)c(Br)cn(-c2ccccc2C)c1=O	none (no result: Arbovirus inh, L major viab, WT yeast gro inh)
CC1CCCCN1c1ncnc2ccccc12 (centres undefined)	none
OCCN1CCN(CC(O)COc2ccc(C34CC5CC(CC(C5)C3)C4)cc2)CC1 (centres undefined)	L major viab 100
COc1cccc(C2C(C#N)=C(N)OC(C(C)(C)C)=C2C#N)c1 (centres undefined)	none
Cc1onc(-c2ccc(Cl)cc2)c1-c1ccnc(SCC(=O)Nc2cc(Cl)cc(Cl)c2)n1	none (no result: Arbovirus inh, L major viab, WT yeast gro inh)
Oc1ccc(C[C@H]2CNC(=S)N2CCc2cc(C(F)(F)F)cc(C(F)(F)F)c2)cc1	none
Cc1cc(C)c(S(=O)(=O)c2ccccc2C)c(OCC(C)(C)C)n1	L major viab 96, CHOP inh 75
COc1cccc(C(=O)Nc2nc(-c3ccc(S(=O)(=O)N4CCOCC4)cc3)cs2)c1	L major viab 92, CHOP inh 84
Cc1cccc(/C(N)=N/OC(=O)N2CCOCC2)c1	L major viab 56
CCOc1ccccc1NC(=O)N1CCCC(c2nc(-c3ccc(C)o3)no2)C1 (centres undefined)	none
CC1=C/C(=N\NC(=O)c2ccc(O)cc2)CC1	none
Cc1ccc(C2=NN3C(C2)c2ccccc2OC32C(=O)Nc3ccccc32)cc1 (centres undefined)	L major viab 100
C=C(C)C1CC=C(C)/C(=N/NC(=O)c2ccc(NC(=O)c3cccc(C)c3)cc2)C1 (centres undefined)	L major viab 100
CCC(C)n1ncn(-c2ccc(N3CCN(c4ccc(OCC5COC(Cn6cncn6)(c6ccc(Cl)cc6Cl)O5)cc4)CC3)cc2)c1=O (centres undefined)	none (no result: L major viab)
CNc1ccc(C(O)(C(F)(F)F)C(F)(F)F)cc1C(O)(C(F)(F)F)C(F)(F)F	L major viab 98
O=C(NCc1ccccc1)c1cccc(COc2cccc(Cl)c2)c1	WT yeast gro inh 67
COC(=O)c1ccc(Nc2cc(C)nc3ccccc23)cc1	none (no result: Arbovirus inh, L major viab, WT yeast gro inh)
C=C(C)C1CC=C(C)/C(=N/NC(=S)Nc2ccccc2)C1 (centres undefined)	none
CC(=O)CCn1cnc([N+](=O)[O-])n1	none
Cc1ccc2nc(-c3ccncc3)c(NC3CCCC3)n2c1	none
COc1ccc(NC(=O)c2c3c(nc4ccccc24)CCN(Cc2ccccc2)C3)c(OC)c1	none
CC(C)(C)n1nnnc1C(c1ccc(C(F)(F)F)cc1)N(Cc1ccc(F)cc1)Cc1ccco1 (centres undefined)	Arbovirus inh 32, L major viab 77, CHOP inh 82
O=C(Nc1ccc(Cl)cn1)C1C(c2ccccc2)C1(Cl)Cl (centres undefined)	WT yeast gro inh 71.1
O=S(=O)(NCCCN1CCOCC1)c1ccc2ccccc2c1	L major viab 90.7
COC(=O)CON1C(=O)c2ccccc2C1=O	none
O=C(/C=C/c1ccccc1Cl)c1ccc(O)cc1	none (no result: Arbovirus inh, L major viab, WT yeast gro inh)
Cc1ccc(C(C)C)c(OCc2nc(-c3nonc3N)no2)c1	CHOP inh 94.7
CCOC(=O)c1cccc(Nc2ncnc3ccc(C)cc23)c1	L major viab 56
COCCSc1ccccc1C(=O)Nc1cc([N+](=O)[O-])ccc1OC	none
Cc1ccc(-c2cc3ccccc3nc2N2CCOCC2)cc1	CHOP inh 72.1, WT yeast gro inh 59.5

Screening results from PubChem BioAssay.
